# TDP1 cell noCPT: qHTS for Inhibitors of human tyrosyl-DNA phosphodiesterase 1 (TDP1): qHTS in cells in absence of CPT | Potency, µM (series often up to 46.2 µM), for the others: at the top dose activity change, negative = growth inhibition, actives largely listed as inhibitors | 420,000 tested, 15% active | DT40 Tdp1-/- hTDP1 cells, no CPT, ATP luminescence, 48 h; further: nearly all actives have a fitted effect of over 55% in size
#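 Camptothecin absent (DMSO only). Human TDP1-complemented DT40 knockout cells, 400 cells/well, 37 °C for minimum 48 hr; ATP measured via CellTiter-Glo, 30 min dark incubation, luminescence.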
# DT40 TDP1 CPT: DT40-hTDP1 cell growth loss with CPT. chicken DT40 Tdp1-/-;hTDP1 cells + 20 nM CPT, ATP luminescence, 48 h. Potency, µM (titrated, usually from 46.2 µM), for the others: at the top dose activity change, negative = growth inhibition, most hits filed as inhibitors. 420,000 tested, 12% active; further: nearly all actives have a fitted effect of over 55% in size
#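 Chicken DT40 Tdp1-/- cells stably complemented with human TDP1 were seeded at 400 cells/well in medium containing 20 nM camptothecin, exposed to pin-transferred compounds, and grown at 37 °C for at least 48 hr. Viability was read as ATP luminescence.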
# KB-3-1 tox: kills parental KB-3-1 adenocarcinoma cells. Potency, µM (top dose mostly 46.1 µM), hits mostly cytotoxic. KB-3-1 viability, CellTiter-Glo ATP luminescence, 72 h. 400,000 tested, 1.4% active. AID 1347075; further: nearly all actives have a fitted effect of over 60% in size
#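 KB-3-1 cells, DMEM (no phenol red) + 10% FBS; compound by pin transfer, 72 h, 37 °C. Readout: CellTiter-Glo luminescence after 10 min. Data normalized, curve-fitted.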
# KB-V1 MDR tox: KB-V1 MDR subline cytotoxicity | Potency, µM (top dose mostly 46.1 µM), actives largely listed as cytotoxic | 400,000 tested, 3.4% active | KB-V1 MDR cells viability, CellTiter-Glo, 72 h; further: nearly all actives have a fitted effect of over 60% in size
#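 qHTS viability screen in drug-selected KB-V1 MDR cells: 72 h compound treatment at 37 degrees C, ATP luminescence end point.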
# HT1080 IDH1KD tx: HT-1080 IDH1 knockdown cell toxicity (counter line); HT-1080 IDH1 knockdown viability, ATP luminescence, 48 h; 360,000 tested, 2% active; Potency, µM (titrated, usually from 46.1 µM), for inactives: at the top dose activity, negative = toxicity, most hits filed as cytotoxic;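 further: 0% = DMSO wells and -100% = cell-free medium wells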
#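 Luminescent ATP read-out (CellTiter-Glo, 10 min at room temperature) after 48 h compound exposure at 37 °C gave viability of IDH1-knockdown HT-1080 cells. Activity was normalised to DMSO and cell-free wells, then fitted as concentration-response curves.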
# HT1080-NT tox: kills 2HG-producing HT-1080-NT fibrosarcoma cells; Potency, µM (top dose mostly 46.1 µM), without a hit: at the top dose activity, negative = less viability, most hits filed as cytotoxic; 360,000 tested, 1.6% active; HT-1080-NT fibrosarcoma viability, CellTiter-Glo ATP luminescence, 48 h;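 further: NT is the 2HG producing partner of a matched IDH1 knockdown line; 0% = DMSO-treated cells and -100% = media-only wells without cells; nearly all actives have a fitted effect of over 55% in size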
#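 A 48-hour cytotoxicity screen used HT-1080-NT cells plated 2 hours before compound delivery. ATP-based CellTiter-Glo luminescence measured viability, normalized to DMSO and no-cell controls.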
# * = called active by the depositor; i = inactive; ? = inconclusive; nt = no result given; [ ] = dose if it differs, or a comment. Most compounds without a hit are left out; they make up all but 19% or so of the library. The call rests on the fitted dose curve; in most records, active means well fitted curve in the direction sought with a large enough effect; inconclusive means small, poorly fitted or top-dose-only effect, or another doubt; inactive means no such curve, though single readings can be large; an effect the other way counts as inactive or inconclusive. Unless noted, on the % scale 0 is the no-effect control and ±100 the full control effect; potency means the concentration at half of the fitted maximal effect.
SMILES,TDP1 cell noCPT,DT40 TDP1 CPT,KB-3-1 tox,KB-V1 MDR tox,HT1080 IDH1KD tx,HT1080-NT tox
Cn1cc(CN2CCCC(C(=O)c3ccc(-c4ccccc4)cc3)C2)cn1 (stereo not drawn),16µM*,-24%,i,i,-24%,?
CC(=O)Nc1ccc(S(=O)(=O)NC(CC(=O)N(C)Cc2ccccc2)C(C)C)cc1 (stereo not drawn),23µM*,12µM*,i,i,12%,1%
CN1CCN(C(=O)CCN2C(=O)/C(=C\c3ccc(Cl)cc3)SC2=S)CC1,?,18µM*,i,i,0%,3%
COc1ccccc1NC1=C(Cl)C(=O)N(C2CCCCC2)C1=O,26µM*,18µM*,i,i,8%,9%
CC(c1ccccc1)n1cc(C(=O)NCc2ccccn2)nn1 (stereo not drawn),-3%,-9%,i,i,-5%,1%
COCc1c(C(=O)N(C)Cc2ccccc2N2CCCC2)oc2ccccc12,23µM*,?,i,?,2%,6%
O=S(=O)(NCC(c1ccco1)N1CCN(c2ccccc2F)CC1)c1ccc(F)cc1 (stereo not drawn),?,?,i,i,-14%,-13%
COc1cccc(CN(C)Cc2nc(Cc3ccccc3Cl)no2)c1,-8%,6%,i,i,0%,4%
CC/C(=C/c1ccccc1OC)c1cc(-c2ccccc2)cc2oc3ccccc3c12,?,?,i,i,nt,nt
COc1ccc(S(=O)(=O)N2CCC(C(=O)Nc3cc(C(F)(F)F)ccc3Cl)CC2)cc1,16µM*,?,?,?,nt,nt
O=C(CN1CCN(c2ccccc2O)CC1)Nc1ccc(S(=O)(=O)N2CCCCCC2)cc1,?,?,i,i,-21%,-3%
COc1ccccc1C#CC1=CC(=O)CC(C)(C)C1,9.2µM*,16µM*,i,?,-7%,-8%
O=S(=O)(Cc1ccccc1)Nc1ccc(F)cc1,5%,4%,?,i,11%,-7%
Cc1ccc(-n2ncc(C(=O)Nc3ccc4c(c3)OCO4)c2C2CCN(C(=O)OC(C)(C)C)CC2)cc1,21µM*,21µM*,i,i,nt,nt
O=[N+]([O-])c1cc(C(F)(F)F)cc([N+](=O)[O-])c1N1CCN(S(=O)(=O)c2ccccc2)CC1,?,?,i,i,12%,10%
Cn1cc(CN2CCCC(CO)(Cc3ccccc3)C2)cn1 (stereo not drawn),0%,-13%,i,i,-6%,-15%
CCN(CC(=O)Nc1c(F)cccc1F)C(=O)CNC(=O)c1ccc(Br)o1,-8%,-11%,i,i,0%,-4%
NC(=O)c1ccc(OCC(F)(F)F)nc1,-10%,3%,i,i,0%,-2%
C[C@H]1CN([C@@H](C)CO)C(=O)c2cc(Br)cnc2O[C@@H]1CN(C)S(=O)(=O)c1cn(C)cn1,-5%,13%,i,?,10%,23%
CCOc1ccc(C(CN2CCOCC2)C(C)=O)cc1OC (stereo not drawn),4.1µM*,4.1µM*,?,?,10µM*,21µM*
Cc1ccc(C(=O)NCC(=O)N2CCCC(C(F)(F)F)C2)s1 (stereo not drawn),2%,6%,i,i,4%,9%
CC(=O)Nc1ccc(S(=O)(=O)NCCS(=O)(=O)N2CCN(c3ccccc3F)CC2)cc1,21µM*,16µM*,i,i,-1%,-4%
CCCCOc1ccc(C(=O)NN2CCOCC2)cc1,17%,2%,i,i,-5%,-7%
CC(=O)c1ccc(N2CCN(Cc3nc(Cc4ccccc4)no3)CC2)cc1,16µM*,?,i,i,2%,-17%
